Measured values as given in PubChem BioAssay (NCATS).
Results filed as inconclusive are left out. Activity calls are given as the source filed them. Calls come from the whole dose curve.

Molecular target: Nucleoprotein (Lymphocytic choriomeningitis virus (strain Armstrong)) (UniProt P09992)
Experiment: qHTS for Inhibitors of the Functional Ribonucleoprotein Complex (vRNP) of Lymphocytic Choriomeningitis Arenaviruses (LCMV): LCMV Primary Screen - GLuc reporter signal (AID 1347086); note: nearly all actives have a fitted effect of over 70% in size
Details: LCMV minigenome vRNP cell assay, Gaussia luciferase reporter; series mostly up to 57.5 µM
Potency is the fitted concentration of half-maximal effect.

Sequence of Nucleoprotein (Lymphocytic choriomeningitis virus (strain Armstrong)) (P09992 whole entry, looked up): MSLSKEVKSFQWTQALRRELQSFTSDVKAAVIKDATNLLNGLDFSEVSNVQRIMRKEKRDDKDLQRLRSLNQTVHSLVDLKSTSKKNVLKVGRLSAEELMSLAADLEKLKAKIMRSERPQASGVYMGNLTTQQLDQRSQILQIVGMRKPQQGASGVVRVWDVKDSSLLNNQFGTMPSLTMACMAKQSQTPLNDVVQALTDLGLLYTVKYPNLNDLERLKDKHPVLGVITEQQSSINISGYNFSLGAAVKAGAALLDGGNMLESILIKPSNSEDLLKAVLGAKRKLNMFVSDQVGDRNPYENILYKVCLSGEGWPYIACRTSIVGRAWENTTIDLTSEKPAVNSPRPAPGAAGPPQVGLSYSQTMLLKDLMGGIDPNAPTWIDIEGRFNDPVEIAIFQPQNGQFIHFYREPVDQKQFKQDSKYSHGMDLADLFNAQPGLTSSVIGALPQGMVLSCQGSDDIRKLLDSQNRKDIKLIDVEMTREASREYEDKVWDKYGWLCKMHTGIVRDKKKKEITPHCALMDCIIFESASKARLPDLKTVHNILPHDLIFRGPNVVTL

Compound | Potency
Cc1cnc(Nc2ccc(N3CCN(C)CC3)cc2)nc1Nc1cccc(S(=O)(=O)NC(C)(C)C)c1 | 30.6 µM (active)
Cn1cc(-c2cnn3c(N)c(Br)c([C@H]4CCCNC4)nc23)cn1 | 2.73 µM (active)
Cc1nc(NC(=O)N2CCC[C@@H]2C(N)=O)sc1-c1ccnc(C(C)(C)C(F)(F)F)c1 | inactive
